Screening results from PubChem BioAssay.
The list is not random: actives were taken first. Their share in the collection is about 3.3%.
esBAF inh = SWI/SNF esBAF complex inhibition. mouse ES cells, Bmi1-luciferase knock-in reporter, 24 h; 100% = twice the neutral-well signal. reporter increase, % at 12.5 µM. actives 2% (n = 350,000). AID 602393; in the data active = activation above about 40%;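 note: 0% = median of the plate's neutral control wells and 100% = double that signal; a rise in the Bmi1 reporter signal indicates esBAF inhibition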
Wnt act = Wnt/beta-catenin pathway activation. AID 743398. activation, % at 9.35 µM. Wnt/beta-catenin reporter cell assay, activator, plate reader. actives 1.2% (n = 300,000); in the data active = activation above about 30%, passing the limit was not always enough;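 note: 0% = neutral control wells and 100% = positive control wells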
MITF TRPM1 HTS = MITF TRPM1 promoter activation in melanoma cells | activation, % at 12.5 µM | SK-MEL-5 TRPM1-promoter luciferase, 24 h; % of positive control, neutral wells = 0 | AID 588334 | actives 0.75% (n = 300,000);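 active = mean activation of at least 80% with every replicate also reaching 80%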;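 note: 0% = neutral control wells and 100% = parthenolide positive control wells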
GAA850 FXN act = frataxin GAA850 promoter activation. HEK293 lucGAA850 FXN promoter luciferase reporter, 24 h; percent of 10 µM SAHA response. activation, % at 6 µM. actives 0.56% (n = 360,000);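 active = activation above the average of all compounds screened plus 3 SD, cutoff fixed separately per campaign, cut at about 7.5% in these data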;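 note: 0% = DMSO wells and 100% = 10 µM SAHA wells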
Statin myotox sup = protects C2C12 myotubes from simvastatin toxicity; ATP luminescence, 48 h; scaled: DMSO 0, geranylgeraniol control 100; rescue of ATP level, % at 7.49 µM; actives 0.78% (n = 330,000);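 active = mean ATP rescue above about 67%, or every replicate alone reaching that limit, limit read from the data, passing the limit was not always enough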;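 note: myotubes were challenged with 10 µM simvastatin during compound exposure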
GAA30 FXN cntr = counter-screen for GAA850 frataxin promoter activators: GAA30 promoter activation. shares compounds with GAA850 FXN act. HEK293 lucGAA30 FXN promoter luciferase, 24 h; DMSO = 0%, 5 µM ipriflavone = 100%. activation, % at 6 µM. actives 66% (n = 1,900). AID 588350;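 active = mean activation above the mean of solvent-only control wells plus 3 SD, cut at about 22% in these data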;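 note: counterscreen of GAA850 promoter hits where activity marks nonselective or luminescence artifacts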
GAA850 confirm = confirmation of GAA850 frataxin (FXN) promoter activators | HEK293 lucGAA850 FXN promoter luciferase reporter, 24 h; 100% = activation by SAHA | activation, % at 6 µM | shares compounds with GAA850 FXN act | actives 86% (n = 1,900);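 active = mean activation above a set limit taken from the primary screen, cut at about 8% in these data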;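 note: 0% = DMSO wells and 100% = 10 µM SAHA wells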
An asterisk follows results filed as active.

What do the screens show for `CCOC(=O)c1cnc(-c2ccccc2)nc1N(C)C`?
esBAF inh: 74.6*; MITF TRPM1 HTS: 30.9; GAA850 FXN act: 8.7*; Statin myotox sup: -8.3; GAA30 FXN cntr: 119.6*; GAA850 confirm: 40.7*

Results for C[C@@H]1CN([C@@H](C)CO)C(=O)Cc2cc(NS(=O)(=O)c3cn(C)cn3)ccc2O[C@H]1CN(C)C(=O)Nc1ccc(C(F)(F)F)cc1 ?
esBAF inh: 11.1; Statin myotox sup: 1.2

What do the screens show for `CS(=O)(=O)c1ccc(C(=O)OCC(=O)Nc2cccnc2Cl)cc1[N+](=O)[O-]`?
esBAF inh: 1.8; MITF TRPM1 HTS: -28.6; GAA850 FXN act: 8.0*; Statin myotox sup: 2.6; GAA30 FXN cntr: 31.3*; GAA850 confirm: 19.5*

What do the screens show for `C[C@@H]1CCCCO[C@H](CN(C)Cc2ccc(Cl)c(Cl)c2)[C@H](C)CN([C@@H](C)CO)C(=O)c2cc(NS(C)(=O)=O)ccc2O1`?
esBAF inh: 3.1; Statin myotox sup: -25.2

How did CC1=CC(C)(C)Nc2ccc(OC(=O)CCN3C(=O)c4ccccc4C3=O)cc21 do in these assays?
Wnt act: -1.5; MITF TRPM1 HTS: -20.1; GAA850 FXN act: 11.0*; GAA30 FXN cntr: -15.7; GAA850 confirm: 22.6*

What do the screens show for `Cc1cc(O)c(NC(=O)c2cccc([N+](=O)[O-])c2)cc1C`?
esBAF inh: 39.3; Wnt act: 30.4*; MITF TRPM1 HTS: 6.5; GAA850 FXN act: 7.6*; Statin myotox sup: -0.3; GAA30 FXN cntr: 91.1*; GAA850 confirm: 30.5*

Results for C[C@@H](NC(=O)C[C@@H]1C=C[C@H](NC(=O)C2CCC2)[C@H](CO)O1)c1ccccc1 ?
esBAF inh: 0.9; Statin myotox sup: -6.6

Results for O=C(Nc1ccc2c(c1)oc1ccccc12)c1ccc2c(c1)OCO2 ?
esBAF inh: 38.5; GAA850 FXN act: 2.8

How did COc1ccc(-c2cnn3c4c(c(C)nc23)CCN4C(C)C)cc1OC do in these assays?
GAA850 FXN act: 9.8*; GAA30 FXN cntr: 79.6*; GAA850 confirm: 36.3*

What do the screens show for `C[C@H](CO)N1C[C@H](C)[C@@H](CN(C)CC2CCCCC2)Oc2ccc(NC(=O)Cc3ccccc3)cc2CC1=O`?
esBAF inh: -6.3; Statin myotox sup: 20.0

How did NNc1ccc(Cl)c(C(=O)O)c1 do in these assays?
esBAF inh: -1.4; Wnt act: 6.7; MITF TRPM1 HTS: -1.2; GAA850 FXN act: 8.7*; Statin myotox sup: 3.4; GAA30 FXN cntr: 81.4*; GAA850 confirm: 22.7*

What do the screens show for `O=C(Nc1cc(Br)ccc1O)c1cc(-c2ccccc2)on1`?
esBAF inh: 25.8; Wnt act: 12.9; MITF TRPM1 HTS: 42.9; GAA850 FXN act: 1.7; Statin myotox sup: 3.9

Results for COC(=O)C1=C(C)N=C2SCCC(=O)N2C1/C=C/c1ccccc1 (stereo not given) ?
esBAF inh: -11.1; MITF TRPM1 HTS: 10.8; GAA850 FXN act: 8.0*; Statin myotox sup: 18.6; GAA30 FXN cntr: 6.1; GAA850 confirm: 5.2

What do the screens show for `C[C@@H]1CN([C@@H](C)CO)S(=O)(=O)c2ccc(/C=C/c3ccccc3)cc2O[C@H]1CN(C)C(=O)c1ccncc1`?
esBAF inh: 4.4; Statin myotox sup: 16.4

How did C[C@H](CO)N1C[C@H](C)[C@@H](CN(C)Cc2ccc(C(F)(F)F)cc2)OCCCC[C@H](C)Oc2ccc(NS(=O)(=O)c3ccc(Cl)cc3)cc2C1=O do in these assays?
esBAF inh: -12.8

How did C=CCNc1nc(Nc2ccccc2F)nc(OCC)n1 do in these assays?
esBAF inh: 85.4*; Wnt act: 18.0; MITF TRPM1 HTS: 44.8; GAA850 FXN act: 9.4*; Statin myotox sup: -9.8; GAA30 FXN cntr: 80.2*; GAA850 confirm: 35.5*

What do the screens show for `CC(=O)NC(=S)Nc1ccc(-c2nc3ccc(C)cc3s2)cc1`?
esBAF inh: 13.3; Wnt act: 21.7; MITF TRPM1 HTS: 45.7; GAA850 FXN act: 2.2; Statin myotox sup: -24.5

What do the screens show for `CN(C(=O)COc1cc(=O)n(C)c2ccccc12)c1ccc(Cl)cc1`?
esBAF inh: -1.0; Wnt act: 7.9; MITF TRPM1 HTS: -0.2; GAA850 FXN act: -0.4; Statin myotox sup: -0.8

Results for COc1ccc(Nc2nc(OC)nc(OC)n2)cc1 ?
esBAF inh: 11.8; Wnt act: 3.4; MITF TRPM1 HTS: 16.9; GAA850 FXN act: 4.2; Statin myotox sup: -2.9

How did CN(C)c1ccc(O)c2c1CC1CC3C(N(C)C)C(=O)C(C(N)=O)=C(O)[C@@]3(O)C(=O)C1=C2O (stereo not given in full) do in these assays?
esBAF inh: 7.7; Wnt act: 1.5; MITF TRPM1 HTS: -26.1; GAA850 FXN act: 25.0*; Statin myotox sup: 1.5; GAA30 FXN cntr: 23.6*; GAA850 confirm: 6.5

How did COc1ccccc1-c1ccc2c(c1)C(C)(Cc1ccc(Cl)c(Cl)c1)C(=O)N2 (stereo not given) do in these assays?
esBAF inh: 21.3; Wnt act: -19.0; GAA850 FXN act: 16.9*; Statin myotox sup: 23.4; GAA30 FXN cntr: 29.1*; GAA850 confirm: 11.4*

How did CCC(=O)Nc1c(C(=O)Nc2ccc3c(c2)OCCO3)oc2ccccc12 do in these assays?
Wnt act: 36.4*; MITF TRPM1 HTS: 97.5*; GAA850 FXN act: 9.8*; GAA30 FXN cntr: 104.0*; GAA850 confirm: 32.0*

Results for O=c1c2ccccc2nnn1Cc1ccccc1 ?
esBAF inh: 0.6; Wnt act: 4.5; MITF TRPM1 HTS: 1.9; GAA850 FXN act: 1.6; Statin myotox sup: -2.2

How did Cc1nn(-c2ccccc2)c(C)c1-c1ccccc1O do in these assays?
esBAF inh: 14.5; Wnt act: 0.4; MITF TRPM1 HTS: -1.9; GAA850 FXN act: 1.0; Statin myotox sup: 17.5

What do the screens show for `CN(C)S(=O)(=O)c1ccc2c(c1)c(=O)c(C(=O)N1CCOCC1)cn2C`?
esBAF inh: -7.2; Wnt act: -0.8; MITF TRPM1 HTS: -3.0; GAA850 FXN act: 9.8*; Statin myotox sup: -0.4; GAA30 FXN cntr: 21.3; GAA850 confirm: 12.7*

How did C[C@@H]1CCCCO[C@@H](CN(C)S(C)(=O)=O)[C@@H](C)CN([C@H](C)CO)C(=O)c2cc(NC(=O)Nc3ccc(F)cc3)ccc2O1 do in these assays?
esBAF inh: -6.5

Results for Cn1cc(CN2CCCC(CNC(=O)c3ccc4c(c3)OCO4)C2)c2ccccc21 (stereo not given) ?
esBAF inh: 10.2; Wnt act: -1.5; MITF TRPM1 HTS: -6.6; GAA850 FXN act: 10.9*; Statin myotox sup: -4.1; GAA30 FXN cntr: 21.2; GAA850 confirm: 12.6*

What do the screens show for `CCCNC(=O)Nc1ccc2c(c1)C(=O)N(C)C[C@@H](OC)[C@@H](C)CN(Cc1ccc(-c3ccccn3)cc1)[C@H](C)CO2`?
esBAF inh: 6.8; Statin myotox sup: 7.9

How did Fc1ccccc1/C=N/Nc1ncnc2nc[nH]c12 do in these assays?
esBAF inh: 23.0; Wnt act: 23.0; GAA850 FXN act: 11.1*; Statin myotox sup: 1.6; GAA30 FXN cntr: 98.4*; GAA850 confirm: 47.2*
